Laboratory results taken from PubChem BioAssay (Tox21).
Where “and” joins values, the source holds several entries; their conditions need not be identical. Equal entries are not always repeated. Inconclusive results are not listed. Calls of active or inactive are those of the source. Calls come from the whole dose curve; as a rule, active = well fitted activation curve with a large enough effect in the repeat runs; inconclusive = weak or mixed curves; inactive = flat fitted curve, though single readings scatter.

assay: A CellTox Green Cytotoxicity Assay to monitor cytotoxicity in HEK293 cells - 24 hour (AID 1224875); conditions: CellTox Green fluorescence; series mostly up to 76.8 µM; activity change: at the top concentration; note: nearly all actives have a fitted effect of over 45% in size
Text: National Center for Advancing Translational Sciences [NCATS]
NIH Chemical Genomics Center [NCGC]
U.S. Environmental Protection Agency [EPA]
National Institutes of Environmental Health Sciences [NIEHS]
National Toxicology Program [NTP]
Cell-based models are critical for drug discovery. Determining the natural cytotoxic effects resulting from test compounds is an essential research activity. A CellTox Green Cytotoxicity Assay to monitor cytotoxicity in real time of continues cell culture during 40 hours of the compound treatment was used to screen Tox21 10K library compounds in Hek293 cells. CellTox Green Cytotoxicity Assay is a nonlytic, homogeneous, biofluorescent method to measure cytotoxicity in cell culture after experimental manipulation. The assay system uses a proprietary asymmetric cyanine dye that is excluded from viable cells but preferentially stains the dead cell's DNA. […] Viable cells produce no appreciable increases in fluorescence. Therefore, the fluorescence signal produced by the binding interaction with dead cell DNA is proportional to cytotoxicity.
The mixture of Hek293 cell suspension and reagents were dispensed at 600cells/6 ul/well in 1536-well tissue culture treated black solid bottom plates using a Multidrop dispenser. After the assay plates were incubated at a 37 C/5% CO2 incubator for 5 hours, 23 nL of compounds dissolved in DMSO, positive and negative controls was transferred to the assay plate by a pintool work station. The plates were incubated at 37 C for 40 hours. The fluorescence intensity were measured at 0h, 8h, 16h, 24h, 32h and 40h time points using ViewLux plate reader during compound treatment.
% is set by controls: 0 for no effect and ±100 for the full control effect; potency is the fitted concentration of half-maximal effect.

Compound	activity change	Potency
Nc1ccc(Cl)cc1C(=O)c1ccccc1F	-4.93% [at 35.3 µM, hits give high values] (inactive)	–
Cc1cccc(Cc2cnc[nH]2)c1C	-38% [at 35.3 µM, hits give high values] (inactive)	–
S=C=NCCc1ccccc1	–	43.7 µM (active)
Nc1nc(N)c(N)c(N)n1	–	49.2 µM (active)
O.O.O.O=C([O-])[C@H]([O-])[C@@H]([O-])C(=O)[O-].O=C([O-])[C@H]([O-])[C@@H]([O-])C(=O)[O-].[K+].[K+].[Sb+3].[Sb+3]	4.23% (inactive)	–
COP(=S)(OC)Oc1nc(Cl)c(Cl)cc1Cl	-1.09% (inactive)	–
COc1ccc(Cc2nccc3cc(OC)c(OC)cc23)cc1OC	-5.14% [at 35.3 µM, hits give high values] (inactive)	–
COP(=S)(NC(C)C)Oc1ccc(C)cc1[N+](=O)[O-] (stereo not given)	-5.2% (inactive)	–
[O]=[Cr][O][Cr]=[O]	3.5% (inactive)	–
CCCCC(CC)COC(=O)OOC(C)(C)C (stereo not given)	-0.0734% (inactive)	–
[C-]1=CC=CC1.[Cl][Zr+2][Cl].c1cc[cH-]c1	-0.0942% (inactive)	–
CC(=O)[O-].CC(=O)[O-].CC(=O)[O-].[Sb+3]	1.85% [at 2.72 µM, hits give high values] (inactive)	–
CCC(C)Nc1c([N+](=O)[O-])cc(C(C)(C)C)cc1[N+](=O)[O-] (stereo not given)	6.41% (inactive)	–
C#CCO	-1.2% (inactive)	–
CC1(C)C(C=C(Cl)Cl)C1C(=O)OC(C#N)c1ccc(F)c(Oc2ccccc2)c1 (stereo not given)	-20.5% (inactive)	–
C[C@H]1[C@H](c2ccc(Cl)cc2)SC(=O)N1C(=O)NC1CCCCC1	10.2% (inactive)	–
S=C=Nc1ccccc1	-0.551% (inactive)	–
BrCC(Br)(Br)Br	17% (inactive)	–
ClCBr	-1.51% (inactive)	–
COC(=O)c1cc(Oc2ccc(Cl)cc2Cl)ccc1[N+](=O)[O-]	1.99% (inactive)	–

Compound	activity change	Potency
CCN(CC)CCc1c[nH]c2ccccc12	-12.5% (inactive)	–
CC(Cc1ccc2c(c1)OCO2)NO (stereo not given)	4.3% (inactive)	–
CCCCCON=O	-5.86% (inactive)	–
C1=CCC=C1	-6.12% (inactive)	–
O.O.O.O.O.O.O=S(=O)([O-])[O-].[Ni+2]	-20% [at 35.3 µM, hits give high values] (inactive)	–
[F][Sn]([c]1ccccc1)([c]1ccccc1)[c]1ccccc1	–	3.47 µM (active)
COCCC#N	-0.0223% (inactive)	–
O=C1C[C@@H]2OCC=C3CN4CC[C@]56c7ccccc7N1[C@H]5[C@H]2[C@H]3C[C@H]46	1.66% [at 35.3 µM, hits give high values] (inactive)	–
CN(C)CCc1c[nH]c2ccccc12	-17% (inactive)	–
CC(=O)[O-].CC(=O)[O-].O.O.O.[Pb+2]	-13.8% (inactive)	–
O=C(NC(=O)c1ccccc1Cl)Nc1ccc(OC(F)(F)F)cc1	-3.14% (inactive)	–
Oc1ccc2[nH]cc(CCCCN3CC=C(c4ccccc4)CC3)c2c1	29.2% [at 35.3 µM, hits give high values] (inactive)	–
NC1CCC(CC2CCC(N)CC2)CC1 (stereo not given)	-0.621% (inactive)	–
CCCC[N+]1(C)CCCC1 (tested in a mixture with another compound)	-11.2% (inactive)	–
O=Cc1ccccc1	0.432% (inactive)	–
COC(=O)c1ccccc1S(=O)(=O)NC(=O)Nc1nc(C)nc(OC)n1	13.3% (inactive)	–
C#CCC1=C(C)C(OC(=O)C2C(C=C(C)C)C2(C)C)CC1=O (stereo not given)	1.14% (inactive)	–
O=S1OCC2C(CO1)C1(Cl)C(Cl)=C(Cl)C2(Cl)C1(Cl)Cl (stereo not given)	–	55 µM (active) and 54.9 µM (active)
N#Cc1c2ccccc2cc2ccccc12	-5.01% (inactive)	–
CCCN	-1.03% (inactive)	–
